# According to PubChem BioAssay (EPA / NIEHS):
# Inconclusive results are not listed. The source made the active and inactive calls. How the source made its calls: active means hit-call score of the fitted dose curve at least 0.9, where 1 is the maximum; inconclusive means response in the unintended direction; inactive means score below 0.9.
# What was measured:
# [1] = molecular target: human CYP2C9, CYP2C9 (gene 1559) (UniProt P11712); assay: NVS_ADME_hCYP2C9: NovaScreen (NVS) CYP450-related Enzyme Activity (ADME) Assay for human CYP2C9 (AID 2283108)
# Chain of human CYP2C9, CYP2C9 (gene 1559) (P11712 whole entry, looked up): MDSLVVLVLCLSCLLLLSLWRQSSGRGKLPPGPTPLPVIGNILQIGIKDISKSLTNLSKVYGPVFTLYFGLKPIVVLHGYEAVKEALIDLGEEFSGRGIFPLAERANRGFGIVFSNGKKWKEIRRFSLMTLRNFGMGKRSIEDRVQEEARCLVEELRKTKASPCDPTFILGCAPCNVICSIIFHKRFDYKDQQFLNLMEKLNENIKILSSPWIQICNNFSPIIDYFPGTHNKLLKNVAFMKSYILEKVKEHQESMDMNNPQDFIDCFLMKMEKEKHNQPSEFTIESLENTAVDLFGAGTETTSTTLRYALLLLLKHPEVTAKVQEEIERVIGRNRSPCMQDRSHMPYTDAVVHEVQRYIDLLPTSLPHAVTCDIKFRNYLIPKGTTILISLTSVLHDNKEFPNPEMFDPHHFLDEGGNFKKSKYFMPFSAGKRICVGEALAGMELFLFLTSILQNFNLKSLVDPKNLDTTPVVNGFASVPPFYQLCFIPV
# Method in brief: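 Fluorescence readout of CYP2C9 activity (SF9-expressed human enzyme) at 0.75 h. The primary screen used 10 uM in duplicate, with concentration-response follow-up for actives; acetonitrile was the negative control.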
# [2] = molecular target: Cytochrome P450 2C19 (Homo sapiens) (UniProt P33261); assay: NVS_ADME_hCYP2C19: NovaScreen (NVS) CYP450-related Enzyme Activity (ADME) Assay for human CYP2C19 (AID 2283113);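 on AC50: potency for inhibition seen as loss of fluorescent signal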
# Method in brief: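 Fluorescence intensity was measured 1 hour after chemicals were added to insect-cell-derived recombinant CYP2C19 with fluorogenic substrate. Decreased signal versus acetonitrile control was taken as reduced enzyme activity; initial testing used 10 uM in duplicate.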
# [3] = molecular target: human Caspase 4 (CASP4), CASP4 (gene 837) (UniProt P49662); assay: NVS_ENZ_hCASP4: NovaScreen (NVS) Enzymatic Assay for human Caspase 4 (CASP4) (AID 2283143)
# Chain of human Caspase 4 (CASP4), CASP4 (gene 837) (P49662 whole entry, looked up): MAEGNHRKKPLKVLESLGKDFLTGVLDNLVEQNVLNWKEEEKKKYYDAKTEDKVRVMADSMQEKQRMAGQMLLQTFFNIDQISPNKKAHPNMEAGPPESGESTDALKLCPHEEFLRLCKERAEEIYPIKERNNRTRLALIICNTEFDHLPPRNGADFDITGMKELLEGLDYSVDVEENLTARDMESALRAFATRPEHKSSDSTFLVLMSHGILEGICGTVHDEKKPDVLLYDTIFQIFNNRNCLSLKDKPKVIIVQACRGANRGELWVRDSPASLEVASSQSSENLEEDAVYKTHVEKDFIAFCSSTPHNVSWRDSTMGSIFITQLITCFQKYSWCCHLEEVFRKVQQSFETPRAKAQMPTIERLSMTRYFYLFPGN
# Method in brief: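 The cell-free assay used E. coli-expressed enzyme with a fluorogenic substrate, read 2 h after dosing. Signal loss was scored versus DMSO. Screening was in duplicate at 25 uM, then singleton concentration-response up to 50 uM.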
# [4] = molecular target: human Esterase Plasma (ES), BCHE (gene 590) (UniProt P06276); assay: NVS_ENZ_hES: NovaScreen (NVS) Enzymatic Assay for human Esterase Plasma (ES) (AID 2283157)
# Chain of human Esterase Plasma (ES), BCHE (gene 590) (P06276 whole entry, looked up): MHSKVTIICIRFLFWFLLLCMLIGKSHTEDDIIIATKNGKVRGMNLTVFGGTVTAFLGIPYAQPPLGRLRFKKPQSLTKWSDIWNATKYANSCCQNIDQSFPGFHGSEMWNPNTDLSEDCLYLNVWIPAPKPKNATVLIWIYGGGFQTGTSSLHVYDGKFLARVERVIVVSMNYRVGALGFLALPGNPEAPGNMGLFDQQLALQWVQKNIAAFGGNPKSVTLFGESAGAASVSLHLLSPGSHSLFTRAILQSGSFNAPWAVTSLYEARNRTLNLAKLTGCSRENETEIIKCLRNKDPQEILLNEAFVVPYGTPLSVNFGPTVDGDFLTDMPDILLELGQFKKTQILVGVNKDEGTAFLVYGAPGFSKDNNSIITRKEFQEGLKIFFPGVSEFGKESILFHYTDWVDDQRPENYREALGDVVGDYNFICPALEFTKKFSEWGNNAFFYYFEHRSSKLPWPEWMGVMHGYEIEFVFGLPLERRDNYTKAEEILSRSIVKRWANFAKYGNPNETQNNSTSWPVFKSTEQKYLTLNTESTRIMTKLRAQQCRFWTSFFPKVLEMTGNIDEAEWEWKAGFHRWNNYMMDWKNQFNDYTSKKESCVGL
# Method in brief: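 Chemicals were added to plasma-extracted human enzyme in a cell-free format, and activity was read colorimetrically after 0.25 hour. Activity loss was referenced to DMSO; concentration-response top dose was 50 uM.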
# [5] = molecular target: human AKT serine/threonine Kinase 1 (AKT1), AKT1 (gene 207) (UniProt P31749); assay: NVS_ENZ_hAKT1: NovaScreen (NVS) Enzymatic Assay for human AKT serine/threonine Kinase 1 (AKT1) (AID 2283138)
# Chain of human AKT serine/threonine Kinase 1 (AKT1), AKT1 (gene 207) (P31749 whole entry, looked up): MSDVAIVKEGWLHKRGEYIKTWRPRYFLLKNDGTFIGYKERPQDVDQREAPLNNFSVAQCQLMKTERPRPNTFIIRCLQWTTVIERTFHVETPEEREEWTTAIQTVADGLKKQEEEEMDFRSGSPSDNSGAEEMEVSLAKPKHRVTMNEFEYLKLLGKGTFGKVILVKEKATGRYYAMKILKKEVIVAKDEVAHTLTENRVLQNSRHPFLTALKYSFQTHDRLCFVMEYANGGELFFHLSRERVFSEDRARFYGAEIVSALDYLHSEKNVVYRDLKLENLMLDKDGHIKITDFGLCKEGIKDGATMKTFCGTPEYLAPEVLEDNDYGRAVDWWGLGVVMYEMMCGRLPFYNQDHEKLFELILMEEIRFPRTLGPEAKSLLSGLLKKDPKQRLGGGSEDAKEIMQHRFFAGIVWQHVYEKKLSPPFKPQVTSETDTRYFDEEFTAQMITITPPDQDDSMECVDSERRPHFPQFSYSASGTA
# Method in brief: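 Signal loss relative to DMSO, measured by fluorescence after electrophoretic separation of substrate and product, indicates inhibition of recombinant enzyme. Readings at 1 h; screening at 25 uM, follow-up curves up to 50 uM.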
# [6] = molecular target: human Acid Phosphatase 1 (ACP1), ACP1 (gene 52) (UniProt P24666); assay: NVS_ENZ_hACP1: NovaScreen (NVS) Enzymatic Assay for human Acid Phosphatase 1 (ACP1) (AID 2283136)
# Chain of human Acid Phosphatase 1 (ACP1), ACP1 (gene 52) (P24666 whole entry, looked up): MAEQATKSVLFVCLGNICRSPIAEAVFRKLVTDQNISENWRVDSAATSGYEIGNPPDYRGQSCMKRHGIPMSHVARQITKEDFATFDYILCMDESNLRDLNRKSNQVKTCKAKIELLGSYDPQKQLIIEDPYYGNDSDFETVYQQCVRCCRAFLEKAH
# Method in brief: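 Recombinant enzyme expressed in Sf9 cells, tested cell-free; activity read by fluorescence with electrophoretic mobility shift separation of substrate and product, 1.5 h after dosing. Primary screen in duplicate at 25 uM, actives then run in concentration series; loss of signal versus DMSO.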
# [7] = molecular target: CDK2 (gene 1017) (UniProt P24941); assay: NVS_ENZ_hCDK2: NovaScreen (NVS) Enzymatic Assay for human Cyclin-Cependent Kinase 2 (CDK2) (AID 2283144)
# Method in brief: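 Cell-free recombinant human CDK2 with fluorescent substrate, product separated by electrophoretic mobility shift; 1 hr read. Primary screen at 25 uM in duplicate, actives retested in concentration-response up to 50 uM; loss of signal versus DMSO.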
# [8] = molecular target: human Caspase 8 (CASP8), CASP8 (gene 841) (UniProt Q14790); assay: NVS_ENZ_hCASP8: NovaScreen (NVS) Enzymatic Assay for human Caspase 8 (CASP8) (AID 2283146)
# Chain of human Caspase 8 (CASP8), CASP8 (gene 841) (Q14790 whole entry, looked up): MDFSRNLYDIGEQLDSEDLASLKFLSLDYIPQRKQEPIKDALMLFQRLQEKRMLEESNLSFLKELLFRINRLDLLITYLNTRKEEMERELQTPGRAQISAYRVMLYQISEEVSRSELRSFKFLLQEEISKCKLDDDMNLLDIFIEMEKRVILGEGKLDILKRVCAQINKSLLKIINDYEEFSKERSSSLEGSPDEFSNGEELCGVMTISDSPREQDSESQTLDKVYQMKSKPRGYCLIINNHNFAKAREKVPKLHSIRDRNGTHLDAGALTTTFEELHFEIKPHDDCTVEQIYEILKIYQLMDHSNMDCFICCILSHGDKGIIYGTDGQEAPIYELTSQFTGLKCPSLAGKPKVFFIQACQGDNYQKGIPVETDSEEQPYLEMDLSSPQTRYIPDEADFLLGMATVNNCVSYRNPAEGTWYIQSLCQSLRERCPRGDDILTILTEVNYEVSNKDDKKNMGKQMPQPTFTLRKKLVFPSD
# Method in brief: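 E. coli-expressed enzyme was used in a cell-free fluorogenic substrate assay read 1 h after dosing. Loss of signal was scored relative to DMSO, and the primary screen was run in duplicate at 25 uM.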
# [9] = molecular target: human Colony Stimulating Factor 1 Receptor (CSF1R), CSF1R (gene 1436) (UniProt P07333); assay: NVS_ENZ_hCSF1R: NovaScreen (NVS) Enzymatic Assay for human Colony Stimulating Factor 1 Receptor (CSF1R) (AID 2283150)
# Method in brief: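 Cell-free recombinant human CSF1R kinase with fluorescent substrate, product separated by electrophoretic mobility shift; read 1 h after dosing. Primary screen at 25 uM in duplicate, actives then in concentration-response up to 50 uM, relative to DMSO.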
# [10] = molecular target: human Ephrin type-A Receptor 1 (EphA1), EPHA1 (gene 2041) (UniProt P21709); assay: NVS_ENZ_hEphA1: NovaScreen (NVS) Enzymatic Assay for human Ephrin type-A Receptor 1 (EphA1) (AID 2283158);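 further: activity is signal loss versus DMSO meaning EphA1 kinase inhibition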
# Method in brief: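 Chemicals first tested in duplicate at 25 uM against recombinant EphA1 with a fluorescent substrate; those passing threshold went to singleton dose-response topping at 50 uM. Activity read 1 h later as mobility-shift fluorescence, loss of signal relative to DMSO.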
# [11] = molecular target: human AKT serine/threonine Kinase 2 (AKT2), AKT2 (gene 208) (UniProt P31751); assay: NVS_ENZ_hAKT2: NovaScreen (NVS) Enzymatic Assay for human AKT serine/threonine Kinase 2 (AKT2) (AID 2283141)
# Method in brief: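 Cell-free fluorescence/electrophoretic mobility shift readout of recombinant human AKT2 activity, 1 h after chemical dosing. Duplicate primary screen at 25 uM, then singleton concentration-response up to 50 uM; loss of signal versus DMSO baseline.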
# [12] = molecular target: human Casein Kinase 1-delta (CK1D), CSNK1D (gene 1453) (UniProt P48730); assay: NVS_ENZ_hCK1D: NovaScreen (NVS) Enzymatic Assay for human Casein Kinase 1-delta (CK1D) (AID 2283148)
# Chain of human Casein Kinase 1-delta (CK1D), CSNK1D (gene 1453) (P48730 whole entry, looked up): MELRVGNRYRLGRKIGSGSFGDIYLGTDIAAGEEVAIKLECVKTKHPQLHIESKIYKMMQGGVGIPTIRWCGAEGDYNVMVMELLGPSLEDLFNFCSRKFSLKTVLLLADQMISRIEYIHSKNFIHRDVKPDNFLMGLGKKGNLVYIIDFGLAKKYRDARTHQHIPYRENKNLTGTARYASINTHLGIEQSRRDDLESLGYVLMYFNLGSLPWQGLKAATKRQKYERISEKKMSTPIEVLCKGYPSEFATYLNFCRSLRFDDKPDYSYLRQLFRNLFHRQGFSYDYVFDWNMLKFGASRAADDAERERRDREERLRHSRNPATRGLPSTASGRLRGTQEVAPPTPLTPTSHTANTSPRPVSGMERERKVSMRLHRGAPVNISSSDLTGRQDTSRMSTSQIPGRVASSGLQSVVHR
# Method in brief: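 Recombinant human CK1-delta, cell-free; fluorescent substrate with electrophoretic mobility-shift separation of product, read 1 h after dosing. Single 25 uM duplicate screen, then concentration-response up to 50 uM; loss of signal vs DMSO.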
# [13] = molecular target: human Elastase, ELANE (gene 1991) (UniProt P08246); assay: NVS_ENZ_hElastase: NovaScreen (NVS) Enzymatic Assay for human Elastase (AID 2283153)
# Chain of human Elastase, ELANE (gene 1991) (P08246 whole entry, looked up): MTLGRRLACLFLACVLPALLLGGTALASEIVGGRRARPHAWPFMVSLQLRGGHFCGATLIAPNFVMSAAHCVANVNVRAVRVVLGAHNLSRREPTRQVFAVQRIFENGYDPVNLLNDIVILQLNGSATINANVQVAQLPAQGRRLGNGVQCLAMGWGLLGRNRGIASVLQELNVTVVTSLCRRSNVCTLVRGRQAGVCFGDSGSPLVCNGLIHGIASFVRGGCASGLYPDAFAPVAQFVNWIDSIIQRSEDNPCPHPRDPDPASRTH
# Method in brief: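 Cell-free elastase from human neutrophils, 1.5 h after dosing, activity read by absorbance. Primary screen in duplicate at 25 uM; hits (e.g., 30% inhibition) rerun in singleton concentration-response up to 50 uM, fitted versus DMSO.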
# [14] = molecular target: human FYN Proto-Oncogene, Src family Tyrosine Kinase (Fyn), FYN (gene 2534) (UniProt P06241); assay: NVS_ENZ_hFyn: NovaScreen (NVS) Enzymatic Assay for human FYN Proto-Oncogene, Src family Tyrosine Kinase (Fyn) (AID 2283161)
# Method in brief: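 Recombinant enzyme with fluorescent substrate, product separated by electrophoretic mobility shift; read 1 h after dosing. Duplicate 25 uM single-point screen, actives retested in concentration series; loss of signal vs DMSO.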
# [15] = molecular target: human Beta-secretase (BACE), BACE1 (gene 23621) (UniProt P56817); assay: NVS_ENZ_hBACE: NovaScreen (NVS) Enzymatic Assay for human Beta-secretase (BACE) (AID 2283140);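 further: hits are inhibitors that reduce fluorescent substrate signal versus DMSO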
# Chain of human Beta-secretase (BACE), BACE1 (gene 23621) (P56817 whole entry, looked up): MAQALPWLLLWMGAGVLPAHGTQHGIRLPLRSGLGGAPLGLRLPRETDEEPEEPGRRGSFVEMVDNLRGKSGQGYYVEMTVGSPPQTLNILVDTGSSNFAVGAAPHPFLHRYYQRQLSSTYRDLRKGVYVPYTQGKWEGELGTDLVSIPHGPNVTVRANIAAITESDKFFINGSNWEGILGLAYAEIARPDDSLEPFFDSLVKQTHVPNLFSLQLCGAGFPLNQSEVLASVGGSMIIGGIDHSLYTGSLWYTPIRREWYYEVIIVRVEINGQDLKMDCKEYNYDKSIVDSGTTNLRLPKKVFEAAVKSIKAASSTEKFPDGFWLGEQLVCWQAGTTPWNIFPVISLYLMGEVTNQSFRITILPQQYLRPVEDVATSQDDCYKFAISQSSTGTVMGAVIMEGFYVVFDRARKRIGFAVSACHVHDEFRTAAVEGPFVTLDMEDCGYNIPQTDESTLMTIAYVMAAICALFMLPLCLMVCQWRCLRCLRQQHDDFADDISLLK
# Method in brief: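 Recombinant BACE1 (SF9 extract) incubated with compound and fluorescent substrate, 1 h. Plates carried positive and DMSO negative controls. Initial single dose 25 uM, duplicate; confirmation by concentration series.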
# [16] = molecular target: human Dual Specificity Protein Phosphatase 3 (DUSP3), DUSP3 (gene 1845) (UniProt P51452); assay: NVS_ENZ_hDUSP3: NovaScreen (NVS) Enzymatic Assay for human Dual Specificity Protein Phosphatase 3 (DUSP3) (AID 2283152);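 further: phosphatase activity of recombinant human DUSP3 on a fluorogenic substrate without cells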
# Method in brief: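 Cell-free assay with recombinant human DUSP3 and fluorogenic substrate, read by fluorescence intensity. Primary screen ran duplicate at 25 uM; actives followed up in concentration series; loss of signal versus DMSO scored.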
# [17] = molecular target: Caspase-3 (Homo sapiens) (UniProt P42574); assay: NVS_ENZ_hCASP3: NovaScreen (NVS) Enzymatic Assay for human Caspase 3 (CASP3) (AID 2283139)
# Method in brief: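 Recombinant human caspase-3 from E. coli with a fluorogenic substrate, read by fluorescence 1 h after dosing. Primary screen in duplicate at 25 uM. Actives (for example ≥30% inhibition) rerun as concentration-response up to 50 uM.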
# [18] = molecular target: human CYP2D6, CYP2D6 (gene 1565) (UniProt P10635); assay: NVS_ADME_hCYP2D6: NovaScreen (NVS) CYP450-related Enzyme Activity (ADME) Assay for human CYP2D6 (AID 2283107)
# Chain of human CYP2D6, CYP2D6 (gene 1565) (P10635 whole entry, looked up): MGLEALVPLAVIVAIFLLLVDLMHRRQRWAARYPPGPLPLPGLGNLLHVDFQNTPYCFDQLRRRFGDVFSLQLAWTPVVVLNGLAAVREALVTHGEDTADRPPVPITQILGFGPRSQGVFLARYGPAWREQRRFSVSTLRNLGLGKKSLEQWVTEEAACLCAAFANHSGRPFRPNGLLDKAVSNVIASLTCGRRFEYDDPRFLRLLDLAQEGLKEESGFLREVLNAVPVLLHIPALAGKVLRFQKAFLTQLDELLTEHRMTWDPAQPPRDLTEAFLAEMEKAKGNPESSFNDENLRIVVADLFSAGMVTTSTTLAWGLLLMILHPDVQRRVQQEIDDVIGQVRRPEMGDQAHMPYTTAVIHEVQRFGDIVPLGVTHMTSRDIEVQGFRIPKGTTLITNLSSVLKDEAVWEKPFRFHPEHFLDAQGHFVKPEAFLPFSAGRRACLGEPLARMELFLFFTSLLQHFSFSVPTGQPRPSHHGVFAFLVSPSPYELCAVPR
# Method in brief: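 Insect-cell recombinant enzyme + fluorogenic substrate, cell-free; 1 h incubation; fluorescence intensity readout. Acetonitrile = neg. ctrl/baseline. Single-point 10 uM, duplicate; follow-up concentration series.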
# [19] = molecular target: Cytochrome P450 3A4 (Homo sapiens) (UniProt P08684); assay: NVS_ADME_hCYP3A4: NovaScreen (NVS) CYP450-related Enzyme Activity (ADME) Assay for human CYP3A4 (AID 2283110)
# Chain of Cytochrome P450 3A4 (Homo sapiens) (P08684 whole entry, looked up): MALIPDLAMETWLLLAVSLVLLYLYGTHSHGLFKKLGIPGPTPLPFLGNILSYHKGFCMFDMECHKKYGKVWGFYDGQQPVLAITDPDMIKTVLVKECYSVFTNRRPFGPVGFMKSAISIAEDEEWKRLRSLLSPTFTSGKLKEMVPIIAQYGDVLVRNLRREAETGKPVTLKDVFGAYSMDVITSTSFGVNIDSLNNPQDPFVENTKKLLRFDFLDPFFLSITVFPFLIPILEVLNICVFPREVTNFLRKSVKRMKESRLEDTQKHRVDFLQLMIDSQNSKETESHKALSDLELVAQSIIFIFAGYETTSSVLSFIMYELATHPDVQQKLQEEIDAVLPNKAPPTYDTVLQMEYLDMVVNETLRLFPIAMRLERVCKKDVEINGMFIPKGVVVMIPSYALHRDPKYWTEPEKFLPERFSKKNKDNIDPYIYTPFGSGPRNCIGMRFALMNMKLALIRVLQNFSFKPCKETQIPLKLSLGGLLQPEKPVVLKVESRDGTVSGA
# Method in brief: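 Compounds were first screened in duplicate at 10 uM against recombinant CYP3A4 produced in insect cells, then actives were run in concentration series. Enzyme activity was measured by fluorescence after 0.33 hour, with acetonitrile as baseline.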
structure (smiles),measurement,setting,value
CC=Cc1ccc(O)c(OC)c1,outcome,[1],inactive
Cc1cccc([N+](=O)[O-])c1C,AC50,[2],18.6 µM (active)
same,outcome,[3],inactive
same,outcome,[4],inactive
CCCCCCCCCCCCCCCC,outcome,[5],inactive
FC(F)(F)C(F)(F)C(F)(F)C(F)(F)C(F)(F)C(F)(F)CCI,outcome,[6],inactive
same,outcome,[7],inactive
same,outcome,[8],inactive
same,outcome,[9],inactive
same,outcome,[4],inactive
same,outcome,[10],inactive
CC1=C(/C=C/C(C)=C/C=C/C(C)=C/CO)C(C)(C)CCC1,AC50,[1],18.2 µM (active)
same,outcome,[2],inactive
same,outcome,[5],inactive
same,outcome,[11],inactive
same,outcome,[3],inactive
same,outcome,[7],inactive
same,outcome,[12],inactive
same,AC50,[13],21.8 µM (active)
same,outcome,[14],inactive
CCCCC(CC)COC(=O)CC(C(=O)OCC(CC)CCCC)S(=O)(=O)O (stereo not given),AC50,[1],3.5 µM (active)
same,AC50,[2],4.49 µM (active)
same,AC50,[15],1.35 µM (active)
same,AC50,[16],14.7 µM (active)
same,AC50,[13],25 µM (active)
same,outcome,[4],inactive
CCCc1cc(=O)[nH]c(=S)[nH]1,outcome,[6],inactive
same,outcome,[17],inactive
Nc1ccc2c(c1)C(=O)c1ccccc1C2=O,outcome,[5],inactive
same,AC50,[15],2.16 µM (active)
same,AC50,[3],18.9 µM (active)
same,AC50,[13],15.5 µM (active)
CCCCCCC(=O)OCC,outcome,[18],inactive
same,AC50,[1],14.8 µM (active)
O=C(O)Cc1ccccc1Nc1c(Cl)cccc1Cl,outcome,[18],inactive
same,outcome,[6],inactive
same,AC50,[8],12.3 µM (active)
COc1ccc(S(=O)(=O)N2C(=O)[C@@](c3ccccc3OC)(N3C[C@H](O)C[C@H]3C(=O)N(C)C)c3cc(Cl)ccc32)c(OC)c1,AC50,[19],4.57 µM (active)
same,AC50,[2],6.95 µM (active)
same,outcome,[3],inactive
CCCCCCOCCO,outcome,[5],inactive
COc1ccc2c(c1)c(CC(=O)O)c(C)n2C(=O)c1ccc(Cl)cc1,AC50,[19],10 µM (active)
CN1CCN(Cc2cc(-c3ccc4[nH]c(=O)oc4c3)co2)[C@@H](c2ccc(F)cc2)C1,outcome,[2],inactive
same,AC50,[4],9.48 µM (active)
Oc1ccc2c(c1)OC[C@@H](N1CCC(O)(c3ccc(F)cc3)CC1)[C@H]2O,outcome,[18],inactive
same,AC50,[2],7.71 µM (active)
same,outcome,[16],inactive
Nc1nc(N)c2nc(CNc3ccc(C(=O)N[C@@H](CCC(=O)O)C(=O)O)cc3)cnc2n1,AC50,[1],12.3 µM (active)
same,outcome,[13],inactive
same,outcome,[4],inactive
CCOc1ccc2c(c1)C(C)=CC(C)(C)N2,AC50,[18],3.51 µM (active)
same,AC50,[1],10 µM (active)
same,AC50,[3],15.1 µM (active)
same,AC50,[9],25 µM (active)
Cc1ccc2ncccc2c1,outcome,[6],inactive
same,outcome,[15],inactive
same,outcome,[11],inactive
same,AC50,[12],4.96 µM (active)
CCCCCCCCCCCC(=O)OC,outcome,[5],inactive
NCCO,outcome,[19],inactive
same,outcome,[6],inactive
same,outcome,[5],inactive
same,outcome,[12],inactive
same,outcome,[14],inactive
Cc1c(C(=O)O)c(O)cc2c1C(=O)c1c(O)c([C@@H]3O[C@H](CO)[C@@H](O)[C@H](O)[C@H]3O)c(O)c(O)c1C2=O,outcome,[2],inactive
